Assay results as given in PubChem BioAssay (NCI).
The panel holds about 83,000 compounds, 20% with a hit somewhere; the sample as a whole holds those more often.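 Values shown are percent growth following 48 h exposure of cells in 96-well plates to a single concentration of compound; below 10 was considered active.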 Calls of active or inactive are those of the source.

Test system: MDA-MB-468 breast
Test: NCI-60 one-dose screen, 48 h (100 = growth as untreated, 0 = no growth, -100 = all killed)
Details: 10 µM unless noted

SMILES	growth
Cc1ccc(Nc2cc(Cl)c([N+](=O)[O-])cc2[N+](=O)[O-])cc1	-65.8% (active)
O=C(NO)c1ccc(-n2nc(-c3ccccc3)c3ccccc32)cc1	52.9% (inactive)
O=C1/C(=C/c2ccccc2)CN(C(=O)c2cccnc2)C/C1=C\c1ccccc1	-49.2% (active)
Cc1ccc2sc3c(c2c1)OC(N)=C(C#N)C3c1cccc(F)c1 (stereo unspecified)	-14.1% (active)
CC1CN(S(=O)(=O)c2oc(-c3ccc(Cl)cc3)nc2C#N)CC(C)O1 (stereo unspecified)	70% (inactive)
COc1ccc(-c2cnoc2-c2cc(OC)c3c(c2)OCCO3)cc1	20.4% (inactive)
Nc1ccccc1NC(=O)c1ccc(NC(=O)C/C=C/c2cccnc2)cn1	-19.6% (active)
C/C(=N\NC(=O)c1ccc(C(C)(C)C)cc1)c1ccc(O)cc1O	-26.3% (active)
CN1CCN(CC#CCn2c3c(c4ccccc42)C[C@]2(C)[C@H]4CC[C@@H]5[C@H]6[C@H]7OC(=O)[C@@]6(CCC7(C)C)CC[C@@]5(C)[C@]4(C)CC[C@H]2C3(C)C)CC1	93.9% (inactive)
CC[C@]1(O)C[C@@H]2CN(CCc3c([nH]c4ccccc34)[C@@](C(=O)OC)(c3cc4c(cc3OC)N(C)[C@H]3[C@@](O)(C(N)=O)[C@H](O)[C@]5(CC)[C@@H]6C[C@@H]6CN6CC[C@]43[C@@H]65)C2)C1	43.8% (inactive)
COC(=O)[C@H]1CCCN1C(=O)[C@H]1CCCN1C(=O)[C@H](Cc1c[nH]c2ccccc12)NC(=S)Nc1cc(C(F)(F)F)cc(C(F)(F)F)c1	61% (inactive)
